From PubChem BioAssay
GDH-TPI counter-1: counter-screen for M. tuberculosis FBA inhibitors: GDH-TPI coupled enzymes. inhibition, % at 4.8 µM. 1.2% of 360,000 active. GDH-TPI coupled enzyme counterscreen, NADH absorbance. AID 588335; in the data active = inhibition above about 30%;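 also: 0% = DMSO wells and 100% = wells lacking the enzyme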
CCHF vOTU inh: CCHFV vOTU protease inhibition; Pep-AMC fluorescence; inhibition, % at 11.5 µM; 0.55% of 370,000 active; AID 651958; in the data active = inhibition above about 30%; also: 0% = vehicle wells with enzyme and 100% = no enzyme wells
Mtb FBA inh: inhibits M. tuberculosis FBA enzyme; P9WQA3; purified M. tuberculosis FBA, fluorescence read-out; inhibition, % at 1 µM; 2.3% of 360,000 active; AID 588726;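 also: 0% = vehicle and 100% = reference inhibitor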
Target sequence (P9WQA3 whole entry, looked up): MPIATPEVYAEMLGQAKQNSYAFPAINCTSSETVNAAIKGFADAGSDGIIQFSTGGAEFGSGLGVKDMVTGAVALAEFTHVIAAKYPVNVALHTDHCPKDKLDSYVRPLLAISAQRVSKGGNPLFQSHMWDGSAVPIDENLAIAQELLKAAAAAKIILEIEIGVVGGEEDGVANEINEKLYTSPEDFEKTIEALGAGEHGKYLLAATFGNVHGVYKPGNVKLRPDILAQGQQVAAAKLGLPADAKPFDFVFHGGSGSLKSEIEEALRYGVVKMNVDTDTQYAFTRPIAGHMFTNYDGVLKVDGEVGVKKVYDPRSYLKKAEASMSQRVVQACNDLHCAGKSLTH
RecA splice inh: Mtb RecA intein splicing inhibition; P9WHJ3; cell-free RecA intein splicing, fluorescence; inhibition, % (test concentration not listed); 0.75% of 290,000 active; AID 2221; in the data active = inhibition above about 30%;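 also: 0% = vehicle wells and 100% = reference inhibitor control wells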
Mtb FBA confirm: Mtb FBA inhibition, confirmed | shares compounds with Mtb FBA inh | purified M. tuberculosis FBA, fluorescence read-out | inhibition, % at 1 µM | 78% of 5,600 active;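 also: 0% = vehicle wells and 100% = reference inhibitor wells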
GDH-TPI counter-2: counter-screen for M. tuberculosis FBA inhibitors: GDH-TPI coupled enzyme inhibition. shares compounds with Mtb FBA inh. GDH-TPI coupled enzyme counterscreen, fluorescence. inhibition, % at 1 µM. 81% of 5,600 active. AID 652141; in the data active = inhibition above about 10%
GDH-TPI DR: inhibits GDH-TPI coupling enzymes in dose response. IC50, µM. 79% of 170 active. shares compounds with Mtb FBA inh. GDH-TPI coupled enzyme assay, fluorescence, artifact counterscreen; call rule not given here
Active calls of the source: *; x = no result given; + = active, no number. In the library only some 4.2% were active in any assay of this set; here they are far more common. Rule as the data show it, unless noted: active = inhibition above about 27%; inactive = the rest.

SMILES	GDH-TPI counter-1	CCHF vOTU inh	Mtb FBA inh	RecA splice inh	Mtb FBA confirm	GDH-TPI counter-2	others
Cc1ccc(Nc2nnc(-c3ccccc3N)o2)cc1C	7	-42	49*	-6	11	3	GDH-TPI DR=3.1*
Cc1c(O)ccc2c3c(c(=O)oc12)CCC(C)C3 (centres undefined)	12	-95	103*	-19	+	+
C=CCOc1c2ccc(C(=O)NCc3ccc(OC)cc3)cc2nn1C	-2	-14	15	-3	x	x
COC(=O)c1cc(-c2cccc(C#N)c2)c(=O)n2c1CCC2	x	0	x	x	x	x
O=C1NC(C2CC3C=CC2C3)Nc2ccccc21 (centres undefined)	3	-70	63*	x	+	172*
CCCCNC(=O)CCC(=O)Nc1ccc2nc(N3CCCCC3)cc(C)c2c1	5	-67	78*	2	+	145*
Cc1cc(OCC(=O)N2C[C@H]3C[C@@H](C2)c2cccc(=O)n2C3)c2c(C)c(C)c(=O)oc2c1	9	-7	40*	x	39*	23*
CCN(CC)C(=O)COc1coc(CN2CCN(c3ccccc3)CC2)cc1=O	6	-10	2	-1	x	x
CCN(CC)CCOC(=O)c1cccc2c1-c1ccccc1C2O (centres undefined)	-4	-17	29*	4	46*	35*
Cc1c(C)c2ccc(OC(C)C(=O)N3CC[C@@]4(O)CCCC[C@H]4C3)c(C)c2oc1=O (some centres undefined)	9	-24	69*	2	53*	41*
Cc1ccc(-c2cnc(C(O)c3ccc(Cl)cc3C)[nH]2)cc1 (centres undefined)	2	-9	-3	x	x	x
CC(/C=C/c1ccccc1)=N/O	6	2	1	0	x	x
Cc1cccc(C)c1NC(=S)Nc1ccccc1C(=O)NCc1ccco1	5	-25	39*	-2	25	7	GDH-TPI DR=>10
Nc1nc(SCc2cccnc2)c2ncn(C3OC(CO)C(O)C3O)c2n1 (centres undefined)	7	-1	0	x	x	x
O=C(Nc1nccs1)c1cc2c(s1)-c1ccccc1OC2	27	-26	28*	-8	142*	116*
Cc1ccc(CSc2nnc(-c3cc(-c4ccc(C)cc4)n[nH]3)n2N)cc1	x	-4	x	x	x	x
Cc1ccc(-c2nc3cc(N)ccc3o2)cc1	20	1	11	-1	x	x
COc1ccc(NC(=O)c2cc(C3CCCCN3S(=O)(=O)c3ccc(C#N)cc3)on2)c(C)c1 (centres undefined)	0	9	-1	x	x	x
Cc1ccc(NS(=O)(=O)c2cc(-c3cc(C)no3)ccc2C(C)C)nc1	-7	-14	37*	-3	29*	24*
COc1ccc(NC(=O)c2cc3cc(OC)ccc3oc2=O)cc1	5	-3	0	x	x	x
COc1ccccc1C1CN(c2ccc(F)cc2F)N=C1c1cccs1 (centres undefined)	10	-50	83*	-13	177*	132*
CC(C)(C)Sc1ccc2nc3c(n2c1)CCCC3	-1	-18	30*	2	95*	56*
CCNC(=O)C1(C)CCN(Cc2csc(-c3ccccc3)n2)C1 (centres undefined)	14	3	4	x	x	x
O=C(NCCc1cn2cccnc2n1)C1CCC(=O)N(Cc2ccccc2F)C1 (centres undefined)	6	-87	94*	x	60*	39*
CN(C(=O)Nc1ccc(Cl)c(Cl)c1)c1ccccc1C(=O)O	12	-46	68*	-1	142*	134*
SMILES	GDH-TPI counter-1	CCHF vOTU inh	Mtb FBA inh	RecA splice inh	Mtb FBA confirm	GDH-TPI counter-2	others
CN1CCN(CCNC(=O)c2ccc3nc(-c4ccc(F)cc4)c(-c4ccc(F)cc4)nc3c2)CC1	6	-46	58*	1	19	6	GDH-TPI DR=3.4*
CC(C)C(=O)Nc1sc2c(c1-c1nc3ccccc3[nH]1)CCCC2	14	-27	43*	3	+	182*
CCOc1ccccc1C(=O)N[C@H](C(=O)Nc1nc2c(s1)CCCC2)C(C)C	-2	15	-5	10	x	x
O=C1CSc2ccccc2N1	-5	11	2	x	x	x
CCN(CC(=O)NC(=O)NCc1ccccc1)Cc1ccccc1	7	-5	1	2	x	x
Cc1cc(C)c2c(n1)nn1c(C)c(CCC(=O)NCc3ccco3)c(C)nc21	2	-36	30*	-3	71*	48*
COc1ccc2c3c(ccc2c1)C(=O)/C(=C/O)CC3	9	-1	13	x	x	x
COCCCNC(=O)CCC(=O)Nc1ccc2nc(N3CCOCC3)cc(C)c2c1	8	-64	88*	-3	3	-1
CCN(CC)S(=O)(=O)c1ccc(N2CCCCC2)c(NC(=O)/C=C/c2ccc(OC)c(OC)c2)c1	27	-2	-2	4	x	x
Cc1nc2ccc(N)cc2c(=O)n1Cc1ccc(Cl)cc1	10	-41	41*	1	40*	33*
CC1(C)SC(C)(C)N(C=O)C1C(=O)O (centres undefined)	-12	-16	2	x	x	x
CCn1nnnc1SCC(=O)N1CCOCC1	2	8	89*	1	+	+
C[C@H](CO)N1C[C@H](C)[C@@H](CN(C)S(=O)(=O)c2ccc(F)cc2)Oc2ccc(NC(=O)C3CCCCC3)cc2C1=O	12	5	2	x	x	x
O=C(Nc1ncc2c(n1)-c1ccccc1OC2)c1cccc([N+](=O)[O-])c1	1	-10	12	1	x	x
Cc1cc(O)cc(=O)n1Cc1ccccc1	-6	-9	0	-1	x	x
CCOc1ccc(-c2cc(C(=O)N/N=C(\C)c3cccnc3)c3ccccc3n2)c(OCC)c1	6	13	1	-1	x	x
CC(C)(C)c1ccc(C(=O)Nc2ccc(Oc3cccnc3)nc2)cc1	-9	-3	0	x	x	x
O=C(Nc1ccc2c(c1)C(=O)NC2=O)c1ccccc1Cl	12	-16	30*	1	7	-2
O=C(c1cccc(F)c1)N1CCN(c2cccc(Cl)c2)CC1	-6	8	4	5	x	x
O=C(NCc1nnc2c(C(F)(F)F)cc(Cl)cn12)c1ccco1	-2	15	1	1	x	x
O=c1[nH]c(NCCO)c(N=Cc2ccccc2)c(=O)[nH]1	0	-25	85*	-76	108*	94*
CCC(C)NCC(=O)Nc1ccc(-c2nc3cc(NC(=O)CNC(C)CC)ccc3o2)cc1 (centres undefined)	21	-20	99*	x	148*	110*
N#CC1=C(O)C(c2ccccc2)n2c1nc(=O)c1ccccc12 (centres undefined)	14	-35	85*	3	137*	129*
COc1ccc(-c2nc3n(c2C)Cc2ccccc2-3)cc1	7	-26	111*	0	101*	93*
